The values that follow come from PubChem BioAssay (Tox21).

SMILES strings stand for the structures. A number with no mark means an inactive call. Records with an inconclusive call do not appear. Activity calls are given as the source filed them. Unless noted, calls come from the whole dose curve; as a rule, active = well fitted curve in the direction sought with a large enough effect in the repeat runs; inconclusive = weak or mixed curves; inactive = no such curve, though single readings can be large; an effect the other way counts as inactive or inconclusive.

Experiment [1] can be described thus: Caspase-3/7 induction in CHO-K1 cells by small molecules, qHTS cell viability counter screen (AID 1346979). Note: potency is the fitted concentration of half-maximal effect; nearly all actives have a fitted effect of over 35% in size. Put shortly: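 Seeding: 1,500 CHO-K1 cells/well. Rest: 5hr, 37C. Treatment: compounds in DMSO, 16hr. Read: CellTiter-Fluor, 1hr, fluorescence.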
Experiment [2] in a line: Caspase-3/7 induction in CHO-K1 cells by small molecules, qHTS assay (AID 1346980). Note: % is set by controls: 0 for no effect and ±100 for the full control effect; nearly all actives have a fitted effect of over 15% in size. Put shortly:
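Wild-type CHO-K1 cells exposed to compounds for 17hr at 37 C, 5% CO2. Caspase-3/7 activity then measured by Caspase-Glo 3/7 luminescence after 30min at room temperature.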
(qHTS replaces the single test concentration by a dilution series.)

Experiment [3] deals with Nuclear receptor subfamily 1 group I member 2 (Homo sapiens) (UniProt O75469). The experiment is described as follows: Human pregnane X receptor (PXR) small molecule agonists, qHTS assay (AID 1346982). For activation: % is set by controls: 0 for no effect and ±100 for the full control effect. Note: nearly all actives have a fitted effect of over 35% in size. Note: potency is the fitted concentration of half-maximal effect. The method in brief: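 After plating in 5% charcoal-stripped FBS and a 5 hr rest, PXR-Luc HepG2 cells received compounds in DMSO. Following 24 hr at 37 C, ONE-Glo was added and light output read.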
Chain of Nuclear receptor subfamily 1 group I member 2 (Homo sapiens) (O75469 whole entry, looked up): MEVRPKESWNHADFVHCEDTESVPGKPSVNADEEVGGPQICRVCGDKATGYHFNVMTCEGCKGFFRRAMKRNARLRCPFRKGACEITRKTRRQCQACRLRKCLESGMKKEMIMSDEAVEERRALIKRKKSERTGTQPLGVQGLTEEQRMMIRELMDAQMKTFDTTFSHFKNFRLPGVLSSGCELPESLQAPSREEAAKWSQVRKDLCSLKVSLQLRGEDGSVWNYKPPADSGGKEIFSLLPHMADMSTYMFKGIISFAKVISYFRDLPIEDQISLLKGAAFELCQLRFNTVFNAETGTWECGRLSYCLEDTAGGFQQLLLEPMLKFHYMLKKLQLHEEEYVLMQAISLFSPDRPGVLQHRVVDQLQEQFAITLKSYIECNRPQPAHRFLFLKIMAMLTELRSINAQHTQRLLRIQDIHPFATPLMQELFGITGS

Experiment [4] deals with Acetylcholinesterase (Homo sapiens) (UniProt P22303). Briefly: Acetylcholinesterase (AChE) small molecule antagonists: colormetric cell-based qHTS assay (AID 1347395; calls by dose curve; note: nearly all actives have a fitted effect of over 30% in size; note: potency is the fitted concentration of half-maximal effect). Put shortly:
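Quantitative HTS in attached SH-SY5Y cells: 30 min compound exposure, then 90 min with acetylthiocholine and DTNB at 37 C; colour from thiocholine reports AChE activity.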

Experiment [5] shares this target. Briefly: Acetylcholinesterase (AChE) small molecule antagonists: enzyme-based qHTS assay (AID 1347397; calls by dose curve; note: % is set by controls: 0 for no effect and ±100 for the full control effect; nearly all actives have a fitted effect of over 55% in size). The conditions noted are these: Potency: AChE enzyme activity inhibition. The method in brief:
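In this quantitative HTS, compounds from the Tox21 10K collection were preincubated 30 min at ambient temperature with recombinant human AChE dispensed at 50 mU/mL. Hydrolysis of acetylthiocholine was then followed for 10 min by DTNB colour development.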

Experiment [6] shares this target. Briefly: Acetylcholinesterase (AChE) small molecule antagonists: fluorescence cell-based qHTS assay (AID 1347398; calls by dose curve; note: % is set by controls: 0 for no effect and ±100 for the full control effect; nearly all actives have a fitted effect of over 50% in size). The settings on record: Potency: AChE activity. The method in brief: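 Cells (SH-SY5Y) attached overnight, were dosed with compound or DMSO vehicle for 30 min at 37 C, and then incubated 40 min at room temperature with acetylthiocholine and Thiolite Green; green fluorescence indexed AChE activity.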

Experiment [7] shares this target. Briefly: Acetylcholinesterase (AChE) small molecule antagonists: enzyme-based qHTS assay with human liver microsomes (AID 1347399; calls by dose curve; note: % is set by controls: 0 for no effect and ±100 for the full control effect; nearly all actives have a fitted effect of over 60% in size). The conditions noted are these: Potency: qHTS inhibition. Put shortly: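 Recombinant human AChE (50 mU/mL in the enzyme mix) and human liver microsomes (0.25 mg/mL final) were preincubated with compound and NADPH (0.25 mg/mL final) for 30 min at 37 C. Acetylthiocholine/DTNB was then added; thiocholine was read colorimetrically after 10 min at room temperature.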

Experiment [8] addresses Cytochrome P450 2C9 (Homo sapiens) (UniProt P11712). The experiment is described as follows: Cytochrome P450 Family 2 Subfamily C Member 9 (CYP2C9) small molecule antagonists: luciferase reporter qHTS assay (AID 1671198). Note: nearly all actives have a fitted effect of over 50% in size. Note: potency is the fitted concentration of half-maximal effect. The method in brief: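 P450-Glo proluciferin substrate with CYP2C9 enzyme; 10 min RT preincubation, then NADPH regeneration 1 h at 37C; luciferin detection reagent 20 min RT, luminescence in relative luminescence units.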
In general terms: A reporter such as luciferase makes a cellular process visible.

The target of experiment [9] is Cytochrome P450 1A2 (Homo sapiens) (UniProt P05177). The experiment is described as follows: Cytochrome P450 Family 1 Subfamily A Member 2 (CYP1A2) small molecule antagonists: luciferase reporter qHTS assay (AID 1671199). Note: nearly all actives have a fitted effect of over 50% in size. Note: potency is the fitted concentration of half-maximal effect. Put shortly:
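Quantitative high-throughput format using the P450-Glo CYP1A2 system. Reaction initiated by NADPH regeneration solution, 1 h at room temperature, then stopped with detection reagent; luminescence measured 20 min later.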

The target of experiment [10] is Voltage-gated inwardly rectifying potassium channel KCNH2 (Homo sapiens) (UniProt Q12809). The experiment is described as follows: Human Ether-a-go-go-Related Gene (hERG) channel small molecule antagonists: fluorescence cell-based qHTS assay (AID 1671200).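 Note: hERG-expressing U2OS cells given a thallium stimulus after FluxOR II dye loading; series mostly up to about 77 µM; % is set by controls: 0 for no effect and ±100 for the full control effect; nearly all actives have a fitted effect of over 50% in size.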 Put shortly: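 First, 1000 cells per well are seeded and cultured overnight at 37 C. Next, FluxOR II dye is loaded for 1 h at room temperature, protected from light. After 10 more minutes, stimulus is added and fluorescence is read.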
Chain of Voltage-gated inwardly rectifying potassium channel KCNH2 (Homo sapiens) (Q12809 whole entry, looked up): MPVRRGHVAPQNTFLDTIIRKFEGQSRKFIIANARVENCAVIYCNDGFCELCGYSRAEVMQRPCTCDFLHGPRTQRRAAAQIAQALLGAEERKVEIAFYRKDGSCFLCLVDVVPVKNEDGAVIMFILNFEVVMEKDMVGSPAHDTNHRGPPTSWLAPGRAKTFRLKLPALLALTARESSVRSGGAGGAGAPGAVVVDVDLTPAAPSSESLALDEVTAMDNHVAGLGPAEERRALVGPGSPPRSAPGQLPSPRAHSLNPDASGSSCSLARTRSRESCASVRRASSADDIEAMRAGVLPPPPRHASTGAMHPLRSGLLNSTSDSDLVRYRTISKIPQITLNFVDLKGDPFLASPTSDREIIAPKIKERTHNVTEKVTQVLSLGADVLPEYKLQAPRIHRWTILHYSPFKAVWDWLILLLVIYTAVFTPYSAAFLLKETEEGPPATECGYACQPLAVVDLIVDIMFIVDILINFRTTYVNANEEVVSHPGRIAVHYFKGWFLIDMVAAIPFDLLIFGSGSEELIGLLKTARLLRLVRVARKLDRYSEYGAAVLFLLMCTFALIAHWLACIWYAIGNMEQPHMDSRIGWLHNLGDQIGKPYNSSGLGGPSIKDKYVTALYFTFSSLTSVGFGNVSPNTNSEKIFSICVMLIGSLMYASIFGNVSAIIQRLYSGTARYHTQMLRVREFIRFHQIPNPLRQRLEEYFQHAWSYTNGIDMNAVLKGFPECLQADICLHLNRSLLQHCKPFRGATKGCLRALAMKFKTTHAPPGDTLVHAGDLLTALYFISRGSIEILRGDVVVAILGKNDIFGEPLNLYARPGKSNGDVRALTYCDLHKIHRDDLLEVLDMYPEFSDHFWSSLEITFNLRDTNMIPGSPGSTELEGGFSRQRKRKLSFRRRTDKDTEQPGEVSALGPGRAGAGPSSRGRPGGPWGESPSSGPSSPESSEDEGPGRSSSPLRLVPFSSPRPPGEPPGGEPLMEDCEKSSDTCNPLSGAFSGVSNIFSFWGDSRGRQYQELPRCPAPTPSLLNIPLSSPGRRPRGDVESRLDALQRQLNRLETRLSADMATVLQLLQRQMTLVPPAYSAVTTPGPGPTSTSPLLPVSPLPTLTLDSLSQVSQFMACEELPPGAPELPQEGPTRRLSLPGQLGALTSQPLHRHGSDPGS

For experiment [11], the target named is Cytochrome P450 3A4 (Homo sapiens) (UniProt P08684). The experiment is described as follows: Cytochrome P450 Family 3 Subfamily A Member 4 (CYP3A4) small molecule antagonists: luciferase reporter qHTS assay (AID 1671201). Note: nearly all actives have a fitted effect of over 50% in size. Note: potency is the fitted concentration of half-maximal effect. The method in brief: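 Enzyme and proluciferin substrate are mixed with test chemicals for 10 min, then NADPH regeneration system drives turnover for 1 h at room temperature. A detection reagent halts the reaction; luminescence after 20 min gives relative activity.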
Chain of Cytochrome P450 3A4 (Homo sapiens) (P08684 whole entry, looked up): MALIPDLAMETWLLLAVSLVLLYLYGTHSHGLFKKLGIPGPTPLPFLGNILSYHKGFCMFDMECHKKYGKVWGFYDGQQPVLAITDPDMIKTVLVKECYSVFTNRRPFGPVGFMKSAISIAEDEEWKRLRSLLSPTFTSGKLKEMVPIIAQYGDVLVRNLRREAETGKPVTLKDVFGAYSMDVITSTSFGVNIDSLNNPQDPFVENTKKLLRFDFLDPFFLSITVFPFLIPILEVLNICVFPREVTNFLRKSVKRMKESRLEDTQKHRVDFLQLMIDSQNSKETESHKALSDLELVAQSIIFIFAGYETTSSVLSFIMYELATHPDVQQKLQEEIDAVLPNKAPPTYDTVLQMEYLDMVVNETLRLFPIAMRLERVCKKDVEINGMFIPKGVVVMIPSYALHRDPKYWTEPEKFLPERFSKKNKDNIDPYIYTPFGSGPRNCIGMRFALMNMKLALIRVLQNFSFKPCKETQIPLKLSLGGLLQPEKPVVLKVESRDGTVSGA

The nature of experiment [12]: Caspase-3/7 induction in HepG2 cells by small molecules, qHTS assay (AID 1346978). Note: % is set by controls: 0 for no effect and ±100 for the full control effect; nearly all actives have a fitted effect of over 15% in size. Put shortly: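 Wild-type HepG2 cells, 2,000/well, settled 5 hr at 37 C and 5% CO2, then compound-treated for 17 hr; caspase-3/7 activity read by luminescent Caspase-Glo 3/7 after 30 min at room temperature.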
The target in experiment [13] is Cytochrome P450 2D6 (Homo sapiens) (UniProt P10635). Briefly: Cytochrome P450 Family 2 Subfamily D Member 6 (CYP2D6) small molecule antagonists: luciferase reporter qHTS assay (AID 1671196). Note: nearly all actives have a fitted effect of over 50% in size. Note: potency is the fitted concentration of half-maximal effect. Put shortly: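 Quantitative HTS of Tox21 chemicals against CYP2D6 using a luminescent proluciferin substrate. After NADPH addition, 1 h room-temperature reaction; luminescence recorded 20 min post detection reagent.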
Chain of Cytochrome P450 2D6 (Homo sapiens) (P10635 whole entry, looked up): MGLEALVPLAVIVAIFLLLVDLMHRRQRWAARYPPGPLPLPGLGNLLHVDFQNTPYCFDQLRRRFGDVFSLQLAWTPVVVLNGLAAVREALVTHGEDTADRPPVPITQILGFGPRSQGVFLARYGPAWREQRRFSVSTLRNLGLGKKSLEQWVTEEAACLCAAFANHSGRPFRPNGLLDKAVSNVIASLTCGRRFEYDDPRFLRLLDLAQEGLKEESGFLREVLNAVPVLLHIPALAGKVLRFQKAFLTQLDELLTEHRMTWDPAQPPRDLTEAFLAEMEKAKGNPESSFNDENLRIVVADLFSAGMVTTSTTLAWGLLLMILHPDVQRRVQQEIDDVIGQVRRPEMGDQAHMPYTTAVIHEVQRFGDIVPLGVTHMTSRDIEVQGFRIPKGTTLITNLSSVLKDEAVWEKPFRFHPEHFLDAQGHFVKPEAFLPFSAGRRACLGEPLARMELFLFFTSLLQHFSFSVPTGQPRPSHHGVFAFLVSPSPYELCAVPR

Experiment [14] concerns the target Cytochrome P450 2C19 (Homo sapiens) (UniProt P33261). The experiment is described as follows: Cytochrome P450 Family 2 Subfamily C Member 19 (CYP2C19) small molecule antagonists: luciferase reporter qHTS assay (AID 1671197). Note: nearly all actives have a fitted effect of over 65% in size. Note: potency is the fitted concentration of half-maximal effect. Put shortly: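 Inhibition of CYP2C19 was scored from loss of luminescence in a P450-Glo proluciferin substrate assay, NADPH-started and run 1 h at 37C, with ketoconazole as positive control.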

The nature of experiment [15]: Caspase-3/7 induction in HepG2 cells by small molecules, qHTS cell viability counter screen (AID 1346981). Note: series mostly up to about 92 µM; % is set by controls: 0 for no effect and ±100 for the full control effect; nearly all actives have a fitted effect of over 30% in size. The method in brief:
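The parent HepG2 line is plated at 2,000 cells per well and rested 5 hr before compound pinning from DMSO stocks. Following a 16-hr treatment at 37 C, a fluorogenic live-cell substrate (CellTiter-Fluor) reports viability after 1 hr.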

Experiment [16] concerns the target Nuclear receptor subfamily 1 group I member 2 (Rattus norvegicus) (UniProt Q9R1A7). Briefly: Rat pregnane X receptor (rPXR) activation by small molecules, qHTS assay (AID 1346983). Note: % is set by controls: 0 for no effect and ±100 for the full control effect; nearly all actives have a fitted effect of over 20% in size. The conditions noted are these: rPXR luciferase reporter cells, One-Glo luminescence, 24 h; max activation: hits give high values. The method in brief:
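Cell-based rPXR activation assay: rPXR cells, 2,000 per well, rested 5hr at 37 C, then exposed to compounds in DMSO for 24 hr at 37 C. Luciferase activity read by One-Glo luminescence after 30 min at room temperature.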

In experiment [17] the target is Nuclear receptor subfamily 1 group I member 2 (Homo sapiens) (UniProt O75469). The experiment is described as follows: CYP3A4 induction through human pregnane X receptor (PXR) by small molecules, qHTS assay (AID 1346984). Note: % is set by controls: 0 for no effect and ±100 for the full control effect; nearly all actives have a fitted effect of over 40% in size. Put shortly: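 Human PXR activation is tracked via CYP3A4 promoter-luciferase in DPX-2 (HepG2) cells. Compounds treat cells for 24hr at 37C, and luminescence is read after One-Glo.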

Experiment [18] has the same target. The experiment is described as follows: Human pregnane X receptor (PXR) activation by small molecules, qHTS assay (AID 1346985). Note: % is set by controls: 0 for no effect and ±100 for the full control effect; nearly all actives have a fitted effect of over 40% in size. The method in brief:
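DPX-2 cells (HepG2 co-transfected with a PXR response element and a CYP3A4-promoter luciferase construct) were seeded at 2,000 per well, rested 5 hr at 37C, then exposed to DMSO-dissolved compounds for 24 hr. Activation was read as luciferase luminescence.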

Chain of Cytochrome P450 2C19 (Homo sapiens) (P33261 whole entry, looked up): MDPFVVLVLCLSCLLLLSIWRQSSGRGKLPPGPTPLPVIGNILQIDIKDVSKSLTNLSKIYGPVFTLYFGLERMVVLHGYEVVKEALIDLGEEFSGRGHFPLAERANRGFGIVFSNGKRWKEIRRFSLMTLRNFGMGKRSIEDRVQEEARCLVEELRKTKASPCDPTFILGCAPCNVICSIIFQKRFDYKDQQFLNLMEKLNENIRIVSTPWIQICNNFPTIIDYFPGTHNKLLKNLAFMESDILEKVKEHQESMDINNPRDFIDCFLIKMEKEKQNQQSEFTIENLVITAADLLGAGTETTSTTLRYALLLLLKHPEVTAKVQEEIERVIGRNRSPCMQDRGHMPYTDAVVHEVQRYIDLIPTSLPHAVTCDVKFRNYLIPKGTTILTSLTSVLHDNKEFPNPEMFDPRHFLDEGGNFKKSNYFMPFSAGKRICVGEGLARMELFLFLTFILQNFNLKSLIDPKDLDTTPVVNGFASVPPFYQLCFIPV
Chain of Cytochrome P450 2C9 (Homo sapiens) (P11712 whole entry, looked up): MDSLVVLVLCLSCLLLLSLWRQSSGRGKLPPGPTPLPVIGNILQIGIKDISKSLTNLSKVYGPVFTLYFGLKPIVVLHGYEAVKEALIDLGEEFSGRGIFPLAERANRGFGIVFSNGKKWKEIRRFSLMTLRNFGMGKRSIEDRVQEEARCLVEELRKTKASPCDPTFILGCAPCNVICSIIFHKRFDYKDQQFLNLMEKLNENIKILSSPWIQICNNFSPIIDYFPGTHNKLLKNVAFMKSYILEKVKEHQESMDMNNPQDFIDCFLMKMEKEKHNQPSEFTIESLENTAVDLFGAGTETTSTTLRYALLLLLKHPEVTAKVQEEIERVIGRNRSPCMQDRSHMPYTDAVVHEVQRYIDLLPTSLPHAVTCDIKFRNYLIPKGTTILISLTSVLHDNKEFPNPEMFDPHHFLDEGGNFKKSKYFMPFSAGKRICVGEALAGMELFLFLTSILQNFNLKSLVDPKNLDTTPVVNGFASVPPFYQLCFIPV
Chain of Acetylcholinesterase (Homo sapiens) (P22303 whole entry, looked up): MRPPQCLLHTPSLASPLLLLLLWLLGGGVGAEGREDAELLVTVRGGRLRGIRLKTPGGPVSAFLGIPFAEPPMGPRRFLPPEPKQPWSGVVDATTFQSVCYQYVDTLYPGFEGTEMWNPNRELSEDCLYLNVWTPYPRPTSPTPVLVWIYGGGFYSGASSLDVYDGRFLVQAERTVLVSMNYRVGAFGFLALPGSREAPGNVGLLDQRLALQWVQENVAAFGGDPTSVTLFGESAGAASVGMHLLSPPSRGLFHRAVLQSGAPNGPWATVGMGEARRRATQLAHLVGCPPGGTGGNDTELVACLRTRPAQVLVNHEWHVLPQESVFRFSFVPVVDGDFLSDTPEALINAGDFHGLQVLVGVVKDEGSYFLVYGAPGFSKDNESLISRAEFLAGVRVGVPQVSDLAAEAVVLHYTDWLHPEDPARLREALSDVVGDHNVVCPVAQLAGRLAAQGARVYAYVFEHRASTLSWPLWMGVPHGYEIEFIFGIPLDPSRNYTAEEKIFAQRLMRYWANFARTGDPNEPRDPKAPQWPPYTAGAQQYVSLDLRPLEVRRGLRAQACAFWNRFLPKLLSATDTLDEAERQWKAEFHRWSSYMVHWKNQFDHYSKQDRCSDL
Chain of Cytochrome P450 1A2 (Homo sapiens) (P05177 whole entry, looked up): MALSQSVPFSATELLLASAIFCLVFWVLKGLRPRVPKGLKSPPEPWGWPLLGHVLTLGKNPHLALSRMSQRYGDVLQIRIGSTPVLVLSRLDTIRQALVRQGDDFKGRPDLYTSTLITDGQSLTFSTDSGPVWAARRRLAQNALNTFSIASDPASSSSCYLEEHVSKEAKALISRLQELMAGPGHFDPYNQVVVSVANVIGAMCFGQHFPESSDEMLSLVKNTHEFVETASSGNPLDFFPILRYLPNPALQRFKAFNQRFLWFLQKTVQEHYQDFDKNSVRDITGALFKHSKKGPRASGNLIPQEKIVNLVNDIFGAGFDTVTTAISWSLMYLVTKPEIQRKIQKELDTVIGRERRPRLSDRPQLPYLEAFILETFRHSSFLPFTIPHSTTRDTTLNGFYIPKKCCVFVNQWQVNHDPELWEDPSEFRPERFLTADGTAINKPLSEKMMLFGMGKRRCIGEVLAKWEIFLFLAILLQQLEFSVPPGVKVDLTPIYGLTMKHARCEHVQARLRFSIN

Take `C/C(=C\c1ccccc1)[N+](=O)[O-]`: the Potency in [1] was 10.9 µM (active); in experiment [3], 24.3 µM (active); in experiment [8] it was 35.6 µM (active); in [9], 35.6 µM (active); in experiment [11] it was 44.8 µM (active). Besides, the Potency result in [2], in experiment [4], in experiment [5], in experiment [6], in experiment [7] and in [10] was “inactive” each time.

On to `O=C(OC1CCCCC1)c1ccccc1C(=O)OC1CCCCC1`, for which the Potency entry in [12], in [2], in experiment [4], in experiment [6], in experiment [7] and in [13] was “inactive” in each case. Besides, the Potency is 5.74 µM (active) in [3]; 33.4 µM (active) in experiment [14]; 26.5 µM (active) in experiment [8]; 37.5 µM (active) in experiment [9]; 11.9 µM (active) in [11].

`COc1ccc(-c2ccccc2)cc1NNC(=O)OC(C)C`: the Potency result in experiment [12], in experiment [2], in experiment [4], in experiment [5], in [6] and in experiment [7] was “inactive” throughout. In addition, the Potency result in experiment [10] was “inactive”. The Potency in [3] is 71.5 µM (active); in experiment [13], 0.83 µM (active); in [14] it was 0.262 µM (active); in experiment [8], 2.62 µM (active); in [9] it was 5.88 µM (active); in experiment [11] it was 1.04 µM (active).

Consider `Oc1ccc(Cl)c(Cl)c1Cl`, for which the Potency result in experiment [2], in experiment [4], in experiment [5], in experiment [6], in [7] and in [13] was “inactive” throughout. Moreover, the Potency result in experiment [10] was “inactive”. Moreover, the Potency in experiment [3] was 63.4 µM (active); in experiment [14], 26.1 µM (active); in experiment [9] it was 26.1 µM (active).

For the compound `Clc1ccc(C2(Cn3cncn3)CC(Br)CO2)c(Cl)c1` (stereo not given), the Potency result in experiment [12], in experiment [2] and in experiment [7] was “inactive” each time. Besides, the Potency in experiment [3] is 24.2 µM (active); in experiment [13] it was 31.5 µM (active); in experiment [14] it was 0.177 µM (active); in [8] it was 5 µM (active); in [9] it was 31.5 µM (active); in experiment [11], 0.126 µM (active).

For the compound `ClP(Cl)(Cl)(Cl)Cl`, the Potency entry in experiment [12], in [15], in experiment [3], in experiment [4], in experiment [5] and in experiment [6] was “inactive” in each case. The Potency result in experiment [7], in experiment [13], in [8], in [9] and in experiment [10] was “inactive” throughout.

With `O=C1c2ccccc2C(=O)C1C(=O)C(c1ccccc1)c1ccccc1`, the Potency result in experiment [12], in experiment [2], in experiment [17], in experiment [18], in experiment [4] and in experiment [5] was “inactive” in each case. Further, the Potency entry in experiment [6], in [7], in experiment [10] and in experiment [11] was “inactive” each time. Further, in [16], the max activation was -0.238%. In addition, the Potency in experiment [14] is 21.9 µM (active); in experiment [8] it was 1.38 µM (active); in [9] it was 15.5 µM (active).

With `CCCC(=O)Cl`, the Potency result in [12], in experiment [2], in experiment [3], in experiment [4], in [5] and in [6] was “inactive” each time. Further, the Potency result in experiment [7], in experiment [13], in experiment [14], in experiment [8], in experiment [10] and in experiment [11] was “inactive” throughout.

With `COc1nn(CSP(=S)(OC)OC)c(=O)s1`, the Potency entry in [12], in experiment [2], in [6], in [7] and in experiment [10] was “inactive” each time. For the same compound, the Potency in [3] is 54.5 µM (active); in experiment [4], 69.6 µM (active); in experiment [13], 31.7 µM (active); in experiment [14], 0.633 µM (active); in experiment [8], 5.48 µM (active); in experiment [9], 7.96 µM (active).

Consider `Cc1ccc(-c2c(Cl)nc(C#N)n2S(=O)(=O)N(C)C)cc1`, for which the Potency entry in experiment [12], in [2], in experiment [4], in experiment [5], in [6] and in experiment [7] was “inactive” in each case. Also, the Potency result in experiment [13], in experiment [10] and in experiment [11] was “inactive” each time. The Potency in [3] is 9.68 µM (active); in experiment [14], 79.6 µM (active); in [8], 11.2 µM (active); in experiment [9] it was 22.4 µM (active).
